Experimental findings from PubChem BioAssay (NCI) are described below.

What all share (assay): NCI-60 one-dose screen, 48 h (100 = growth as untreated, 0 = no growth, -100 = all killed)
Holding throughout (conditions): 10 µM unless noted

Experiment [1] deals with SK-MEL-2 melanoma.
For experiment [2], the system named is EKVX NSCLC.
Experiment [3] has as its system SN12C renal.
Experiment [4] concerns UO-31 renal.
Experiment [5] deals with TK-10 renal.
For experiment [6], the system named is ACHN renal.
Experiment [7] deals with CAKI-1 renal.
Experiment [8] deals with A498 renal.
Experiment [9] has as its system CCRF-CEM leukemia.
Experiment [10] deals with MOLT-4 leukemia.
The test system of experiment [11] is RPMI-8226 leukemia.
Experiment [12] has as its system OVCAR-8 ovarian.
For experiment [13], the system named is OVCAR-5 ovarian.
Experiment [14] has as its system OVCAR-4 ovarian.
In experiment [15] the test system is SK-OV-3 ovarian.
Experiment [16] concerns IGROV1 ovarian.
Experiment [17] deals with OVCAR-3 ovarian.
Experiment [18] relates to HS 578T breast.
The subject of experiment [19] is NCI/ADR-RES ovarian.
The test system of experiment [20] is SR leukemia.

Compounds without any hit were thinned out: in the full panel of roughly 83,000, 20% have a hit.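 Results are percent growth after 48 hours of single-concentration exposure. 100 means growth as in untreated cells, lower positive values show inhibition; negative values down to -100 show cell death.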 A number with no mark means an inactive call. The source made the active and inactive calls. How the source made its calls: active means growth percent below 10; inactive means the rest.

Turning to `CC(C)(C)OC(=O)N1CCC2(CC1)Oc1ccccc1[C@H]1CC(c3ccc(Br)cc3)=NN12`, the growth in experiment [1] is 71.9%; in experiment [2], 56.6%; in [3], 71.2%; in [4], 43%; in [5], 131%; in [6], 60%. In addition, the growth in experiment [7] is 41.1%; in experiment [8], 98.7%; in experiment [9] it was 58.2%; in experiment [10], 47%; in experiment [11], 56.2%; in experiment [12] it was 83.3%. Besides, the growth in experiment [13] was 122%; in experiment [14], 65%; in [15], 79.1%; in [16], 58.7%; in experiment [17], 77.1%; in experiment [18] it was 91.5%. Also, the growth in experiment [19] is 83.7%.

For `N#CCc1nnc(NC(=O)c2ccc(-n3c(=O)[nH]c4ccccc4c3=O)cc2)s1`, the growth in experiment [1] is 97.7%; in experiment [2] it was 94.8%; in experiment [3], 95.4%; in [4], 66.7%; in experiment [5], 104%; in [6], 92.1%. The growth in [7] is 86.3%; in experiment [8], 96.2%; in experiment [9] it was 101%; in experiment [10], 103%; in experiment [20], 93.4%; in experiment [11], 111%. For the same molecule, the growth in experiment [12] was 100%; in experiment [14], 106%; in [15] it was 106%; in experiment [16], 105%; in [17] it was 104%; in experiment [18] it was 87.9%. For the same molecule, the growth in experiment [19] was 104%.

Turning to `CC[C@]12C=CCN3CC[C@]4(C(=C(C(=O)OC)C1)Nc1cc(OC)c([C@@H]5[C@H]6O[C@H]6[C@@]6(CC)CC(C(=O)OC)=C7Nc8cc(OC)ccc8[C@@]78CCN5[C@@H]68)cc14)[C@@H]32`, the growth is 83.1% in experiment [1]; 51.7% in [2]; 50% in experiment [3]; 69.5% in experiment [4]; 72.5% in [5]; 44% in [6]. The growth in experiment [7] was 43.4%; in [8], 141%; in [9] it was 30.8%; in experiment [10], 18.4%; in experiment [20], 5.93% (active); in experiment [11], 24.2%. For the same molecule, the growth in experiment [12] is 53.1%; in [14] it was 59.8%; in experiment [15], 116%; in [16] it was 64%; in [17] it was 55.8%; in [19], 80.8%.

Take `CN1C(=O)C(O)(CC(=O)c2cc3ccccc3oc2=O)c2ccccc21` (configuration not stated): the growth was 111% in [1]; 90.1% in [2]; 88.8% in experiment [3]; 57.3% in experiment [4]; 116% in experiment [5]; 98.1% in [6]. Besides, the growth in [7] is 86.1%; in experiment [8], 162%; in experiment [9], 92%; in experiment [10], 83.4%; in experiment [20] it was 71.3%; in experiment [11] it was 97.6%. Further, the growth in experiment [12] was 107%; in experiment [14] it was 99.9%; in experiment [15] it was 94.9%; in experiment [16] it was 97.7%; in [17] it was 90.5%; in experiment [18], 99%. Moreover, the growth in [19] is 98.7%.

As for `Cc1ccc2nc(NC(=O)Nc3cccc(Cl)c3)sc2c1`, the growth in experiment [1] was 114%; in experiment [2] it was 87.7%; in [3], 103%; in experiment [4], 82%; in [5], 114%; in experiment [6], 105%. The growth is 90.7% in experiment [7]; 144% in experiment [8]; 89.6% in experiment [9]; 82.9% in experiment [10]; 89.9% in [20]; 96.7% in experiment [11]. Besides, the growth is 107% in experiment [12]; 99.5% in experiment [14]; 102% in experiment [15]; 98.4% in experiment [16]; 123% in [17]; 116% in experiment [18]. Moreover, in [19], the growth was 93.9%.

On to `Cn1cc(-c2cc(N)n3nc(-c4c[nH]c5ccccc45)cc3n2)c2cc(Br)ccc21`, for which the growth was -65.4% (active) in [1]; -86.5% (active) in [2]; -78.8% (active) in experiment [3]; -82.3% (active) in [4]; -94.6% (active) in experiment [5]; -87.7% (active) in experiment [6]. Besides, the growth in [7] was -87.3% (active); in experiment [8], -92.5% (active); in experiment [9], -22.9% (active); in [10] it was 7.68% (active); in [20] it was 13.6%; in experiment [11], -9.12% (active). The growth was -63.7% (active) in experiment [12]; -40.6% (active) in [14]; -60% (active) in [15]; -70.6% (active) in experiment [16]; -48% (active) in experiment [17]; -29.9% (active) in [18]. The growth in experiment [19] was -18.4% (active).

Regarding `O=C(Nc1ccc(-c2ccc3c(c2)NC(=O)/C3=C\c2ccc[nH]2)cc1)Nc1cccc(Cl)c1`, the growth in experiment [1] is -52.8% (active); in experiment [2], -19.6% (active); in experiment [3], 40.7%; in experiment [4] it was 10.5%; in [5] it was -12.1% (active); in experiment [6] it was -19.6% (active). Further, the growth is -14.9% (active) in [7]; 21.6% in [8]; 13.7% in experiment [9]; 5.1% (active) in [10]; 6.39% (active) in experiment [20]; 18.2% in [11]. Besides, the growth is -34.5% (active) in experiment [12]; 6.87% (active) in experiment [14]; 3.23% (active) in experiment [15]; -62.2% (active) in experiment [16]; 2.44% (active) in experiment [17]; 21.9% in experiment [18]. For the same molecule, in experiment [19], the growth is -37.9% (active).
